Data on 14 compounds can be found in PubChem BioAssay (EPA / NIEHS).

SMILES strings stand for the structures. Where a structure was tested more than once in an assay, its records may differ in their call. Active and inactive are the calls of the source. The calls were made as follows: active = hit-call score of the fitted dose curve at least 0.9, where 1 is the maximum; inactive = score below 0.9.

Tested on in one assay: not listed separately
Nature of the assay: CCTE_Mundy_HCI_Cortical_NOG_BPCount: CCTE's Neurite Outgrowth Assay in rat cortical cells for Branch Point Count, Mundy Lab (AID 2284237).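 As to AC50: branch points counted about two days after chemical exposure.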
Settings: not given
The method in brief:
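Measured 50.33 h after dosing, this morphology endpoint uses rat primary cortical cultures labelled for betaIII-tubulin. Branch points are quantified by high-content imaging, with DMSO as negative control and baseline.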
The term AC50 denotes the concentration giving half of the maximal activity seen. Turning to `CC1(C)C(C=C(Cl)Cl)C1C(=O)OC(C#N)c1ccc(F)c(Oc2ccccc2)c1` (centres undefined), the half-maximal activity concentration (AC50) was 63.1 µM (active) and the result was inactive.
As to `CCC(C)(C)C(=O)OC1=C(c2ccc(Cl)cc2Cl)C(=O)OC12CCCCC2`, the result was inactive.
The same measure, in the same setting: the value for `CC(C)N(C(=O)COc1nnc(C(F)(F)F)s1)c1ccc(F)cc1` was “inactive”; that for `O=C(O)COc1ccc(Cl)cc1Cl` was “inactive”.
On to `COP(=S)(OC)Oc1ccc([N+](=O)[O-])cc1`, for which the AC50 was 23.2 µM (active).
The same measure, in the same setting: under `CC1(c2ccc(Oc3ccccc3)cc2)OC(=O)N(Nc2ccccc2)C1=O` (centres undefined) stands 50 µM (active); under `CC[C@H](C)[C@H]1O[C@]2(C=C[C@@H]1C)C[C@@H]1C[C@@H](C/C=C(\C)[C@@H](O[C@H]3C[C@H](OC)[C@@H](O[C@H]4C[C@H](OC)[C@@H](O)[C@H](C)O4)[C@H](C)O3)[C@@H](C)/C=C/C=C3\CO[C@@H]4[C@H](O)C(C)=C[C@@H](C(=O)O1)[C@]34O)O2` (tested in a mixture with another compound), 8.26 µM (active).
As to `COP(=O)(OC)OC=C(Cl)Cl`, the AC50 was 70 µM (active) and the compound was classed as inactive.
`O=[N+]([O-])/N=C1\NCCN1Cc1ccc(Cl)nc1`: the call was inactive.
Still for that read-out and setting: under `CNC(=O)CSP(=S)(OC)OC` stands “inactive”.
Still for that read-out and setting: under `O=C(O)C(F)(F)C(F)(F)C(F)(F)C(F)(F)C(F)(F)C(F)(F)C(F)(F)F` stands “inactive”.
`O=S1OCC2C(CO1)C1(Cl)C(Cl)=C(Cl)C2(Cl)C1(Cl)Cl` (centres undefined): the AC50 is 21.4 µM (active).
With `O=S(=O)(O)C(F)(F)C(F)(F)C(F)(F)C(F)(F)C(F)(F)C(F)(F)C(F)(F)C(F)(F)F`, the result was inactive.

Read-out in another assay: Collagen I, COL1A1 (gene 1277)
Description: BSK_MyoF_CollagenI: BioMAP Diversity Plus: MyoF Assay for Collagen I Biomarker Activity (AID 2284238). Conditions: primary human lung fibroblasts. On the procedure:
BSK_MyoF is a cell-based, multiplexed-readout assay that uses lung fibroblasts, […], with measurements taken at 24 hours after chemical dosing in a microplate: 96-well plate.BSK_MyoF_CollagenI is an assay component measured in the BSK_MyoF assay. It measures Collagen I antibody related to regulation of gene expression using ELISA technology.Data from the assay component BSK_MyoF_CollagenI was analyzed at the endpoint, BSK_MyoF_CollagenI, in the positive analysis fitting direction relative to DMSO as the negative control and baseline of activity. Using a type of binding reporter, gain or loss-of-signal activity can be used to understand protein changes. To generalize the intended target to other relatable targets, this assay endpoint is annotated to the 'cell adhesion molecules' intended target family, where the subfamily is 'collagen'.
The levels of cell surface (or secreted, indicated by the prefix "s") biomarker endpoints were measured by ELISA. Overt cytotoxicity to cells in confluent adherent cultures (all systems other than the BT system) was assessed by measuring total protein levels using sulforhodamine B (SRB) staining in parallel cultures at the time of biomarker measurements, indicated as SRB endpoints. For proliferation assays for adherent cell types, individual cell types are cultured at sub-confluence and relative cell numbers quantified by SRB staining at time points optimized for each system (48 h: 3C and CASM3C systems; 72 h: BT and HDF3CGF systems; 96 h: SAg system). SRB was performed by staining cells with 0.1% SRB after fixation with 10% TCA and reading wells at 560 nm.Viability and proliferation of PBMC (T cells) was quantified by Alamar Blue reduction for the SAg and BT systems. For PBMC viability (referred to as PBMC Cytotoxicity within the assay endpoint names), cells were plated (75,000/well in a 96-well plate) and then chemical samples added for 1 h before addition of activators, SEB and TSST-1 (20 ng/mL final concentration each). Cells were incubated for 90 h. Then, Alamar Blue (20 uL/well) (Invitrogen, Cat DAL1100) was added for 6 h, and the plates were read with a fluorescence microplate reader at 546/580 nm (excitation/emission). For PBMC proliferation, cells were plated and activated as above but incubated for only 16 h prior to addition of Alamar Blue. Plates were read after 6 h.
On to `ClC1C(Cl)C(Cl)C(Cl)C(Cl)C1Cl` (centres undefined), for which the AC50 is 25.5 µM (active) and the result was inactive.
`O=C(O)C(F)(F)C(F)(F)C(F)(F)C(F)(F)C(F)(F)C(F)(F)C(F)(F)F`: the outcome was inactive.
The same measure, in the same setting: under `O=S(=O)(O)C(F)(F)C(F)(F)C(F)(F)C(F)(F)C(F)(F)C(F)(F)C(F)(F)C(F)(F)F` stands “inactive”.
